Sampled rows, rich in hits. Any-hit rate of the full collection: about 3.4%.
PAFAH1B3 FP inh = PAFAH1B3 (human) inhibition | actives 0.28% (n = 340,000) | Q15102 | recombinant PAFAH1B3, FP-rhodamine probe, fluorescence polarization | inhibition, % at 3.39 µM | AID 492972;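 active = inhibition above the screen-wide average of all tested compounds plus 3 SD, cut at about 25% in these data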;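 note: 0% = enzyme with DMSO only and 100% = wells lacking PAFAH1B3 protein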
Target sequence (Q15102 whole entry, looked up): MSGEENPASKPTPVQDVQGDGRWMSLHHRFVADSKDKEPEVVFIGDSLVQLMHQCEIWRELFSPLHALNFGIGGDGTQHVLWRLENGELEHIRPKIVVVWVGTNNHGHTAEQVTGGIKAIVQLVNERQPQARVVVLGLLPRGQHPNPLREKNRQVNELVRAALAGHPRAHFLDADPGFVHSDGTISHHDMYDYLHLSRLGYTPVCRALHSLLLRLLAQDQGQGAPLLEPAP
pPAFAH inh = inhibitors of human plasma PAF acetylhydrolase (pPAFAH) | inhibition, % at 3.39 µM | Q13093 | AID 463082 | recombinant pPAFAH, FP-rhodamine probe fluorescence polarization | actives 1.5% (n = 330,000);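 active = inhibition above the mean inhibition across the screen plus 3 SD, cut at about 25% in these data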;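 note: inhibitors block binding of the rhodamine activity-based probe so polarization drops; 0% = enzyme with DMSO and 100% = wells lacking pPAFAH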
PAFAH1B2 inh = PAFAH1B2 (human) inhibition. recombinant PAFAH1B2, FP-rhodamine activity probe, fluorescence polarization. inhibition, % at 3.39 µM. actives 1.2% (n = 340,000);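 active = inhibition above the mean of all tested compounds plus 3 SD, cut at about 24% in these data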;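 note: 0% = enzyme with DMSO and 100% = wells lacking PAFAH1B2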
PAFAH2 inh = PAFAH2 (human) inhibition; Q99487; recombinant PAFAH2, FP-rhodamine activity probe, fluorescence polarization; inhibition, % at 3.39 µM; actives 0.99% (n = 340,000);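 active = inhibition above the mean over all tested compounds plus 3 SD, cut at about 30% in these data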;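 note: inhibitors block probe labeling of enzyme so polarization drops; 0% = enzyme with DMSO and 100% = wells lacking PAFAH2 protein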
PP1 counter = counter-screen for PP5 inhibitors: inhibitors of human PP1-alpha; P62136; inhibition, % at 6.7 µM; purified PP1alpha, OMFP fluorescence; actives 0.9% (n = 320,000);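 active = inhibition above the mean inhibition of all tested compounds plus 3 SD, computed separately for each screening campaign, cut at about 15% in these data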
PP5 inh = inhibitors of human protein phosphatase 5 (PP5); actives 0.18% (n = 320,000); inhibition, % at 6.7 µM; purified PP5c, OMFP substrate fluorescence;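 active = inhibition above the campaign's mean inhibition across all tested compounds plus 3 SD, cut at about 9.5% in these data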;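 note: 0% = DMSO only and 100% = 100 µM cantharidin control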
* = called active by the depositor; / = not tested or not shown.

SMILES	PAFAH1B3 FP inh	pPAFAH inh	PAFAH1B2 inh	PAFAH2 inh	PP1 counter	PP5 inh
CCOc1cc(C(=O)N(C)CC(=O)Nc2cccc(F)c2)ccc1OCC(=O)N1CCCCC1	8	0	-2	3	0	-1
O=C(COC(=O)CCc1c[nH]c(=O)[nH]1)Nc1ccccc1	-1	2	1	34*	0	0
CC(C)N(Cc1ccccc1)C(=O)COC(=O)C1CCN(S(=O)(=O)c2ccc3c(c2)OCCO3)CC1	5	7	1	-7	16*	0
COc1ccccc1OCC(=O)NCc1nc(-c2ccccc2)no1	-1	3	3	7	-3	0
COc1ccccc1N=Nc1nc(-c2ccccc2)c(-c2ccccc2)[nH]1	-8	6	-4	2	5	4
COC(=O)c1ccc(C2Nc3ccc(/C(C)=N/NC(=O)C(OC)c4ccccc4)cc3C3C=CCC32)cc1 (stereo not drawn)	8	6	3	1	21*	3
CC(C)(C)c1ccc(C(=O)N2CCCN(C(=O)c3ccc(C(C)(C)C)cc3)CC2)cc1	0	3	3	0	1	2
CCOc1ccc(CNC(=O)CCc2cn(Cc3ccccc3)c3ccccc23)cc1	-2	8	6	4	1	3
CN1C(=O)/C(=C/c2cccc(Cl)c2)Sc2ccc(C(=O)N3CCOCC3)cc21	-4	28*	6	3	0	3
Cc1ccccc1C(C(=O)NC1CCCC1)N(C(=O)Cc1cccs1)c1ccc2c(c1)OCCO2 (stereo not drawn)	14	2	5	7	4	2
Cc1ccc(SCC(=O)OCC(=O)N(C)CC(=O)Nc2ccc(F)cc2)cc1	3	27*	44*	-11	-11	3
COc1cc(/C=C2\SC(=O)N(c3cccc(Cl)c3)C2=O)cc([N+](=O)[O-])c1O	15	/	3	52*	/	/
CC(C)(C)C1CCc2nc(NC(=O)Cc3cn4ccsc4n3)sc2C1 (stereo not drawn)	-4	3	13	-2	16*	6
CCOc1cc(/C=C2\N=C(SC)SC2=O)cc([N+](=O)[O-])c1OC(C)=O	2	17	13	12	2	2
Fc1ccc(-c2n[nH]c(=S)n2Cc2ccccc2)cc1	8	2	28*	-5	-4	2
O=C(NNC(=O)c1ccc(F)c(S(=O)(=O)N2CCOCC2)c1)c1ccc([N+](=O)[O-])cc1	8	-2	3	-7	-1	3
CC(NC(=O)c1ccccc1NS(=O)(=O)c1ccc(CCC(=O)O)cc1)c1ccccc1 (stereo not drawn)	6	3	28*	2	0	-2
Cc1ccc(C)c(-c2cc(C(=O)NNC(=S)NCC(C)C)c3ccccc3n2)c1	0	26*	0	9	10	2
O=C(O)CC1S/C(=N/N=C/c2ccc(-c3ccc(Cl)cc3[N+](=O)[O-])o2)NC1=O (stereo not drawn)	12	17	7	13	0	-1
CCNC(=O)CCSc1nc2cc(Cl)ccc2o1	7	3	0	0	-4	2
CCNCc1ccccc1OCc1ccccc1	8	-3	3	-1	-3	1
COc1ccc(S(=O)(=O)Nc2cccc3c2O[C@H](CN(C)Cc2ccc(Oc4ccccc4)cc2)[C@@H](C)CN([C@H](C)CO)C3=O)cc1	4	26*	-2	6	/	/
CC(=O)Nc1ccc(S(=O)(=O)N2CCC(C(=O)O)(c3ccccc3)CC2)cc1	4	1	6	2	1	0
NS(=O)(=O)c1ccc(Nc2nc(-c3ccc(O)cc3O)cs2)cc1	24	27*	15	11	2	3
O=C(O)CC/C(=N/NC(=O)CNC(=O)Cc1ccc(Cl)cc1)c1ccccc1	8	16	24*	-2	10	-2
O=C(CCN1C(=O)COc2ccccc21)NCCCN1CCN(c2ccccc2F)CC1	8	0	4	2	-1	4
Nc1[nH]ncc1-c1ccc(F)cc1	-8	30*	-1	-2	2	3
O=C(COC(=O)Cc1ccsc1)Nc1cccc(F)c1	3	29*	9	17	-2	4
Cc1cc(O)c2c(c1)C(=O)c1cc(O)cc(O)c1C2=O	20	30*	4	10	0	1
O=C1C(c2ccccc2)NC(=S)N1C1CCCCC1 (stereo not drawn)	4	0	36*	2	-1	-1

Assay outcomes (PubChem BioAssay)
